This is a sample that favours compounds with a hit; in the whole collection about 12% have one here.
Pf growth 96h: Primary qHTS for delayed death inhibitors of the malarial parasite plastid, 96 hour incubation; P. falciparum luciferase reporter growth, 96 h; Potency, µM (doses to about 28.7 µM), most hits filed as inhibitors; 6.9% of 320,000 active; AID 504834, 2011
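P. falciparum expressing integrated firefly luciferase, in erythrocytes at 2% hematocrit, 0.05% parasitemia, incubated with compounds 96 h at 37 C, 5% CO2. Growth inhibition read as loss of luminescence; two-generation exposure targets delayed-death apicoplast inhibitors.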
Pf growth 48h: Primary qHTS for delayed death inhibitors of the malarial parasite plastid, 48 hour incubation; 5.9% of 310,000 active; Potency, µM (top dose mostly 28.7 µM), actives largely listed as inhibitors; P. falciparum luciferase growth in erythrocytes, 48 h
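Luciferase-expressing P. falciparum in infected erythrocytes (2% hematocrit, 0.1% parasitemia final) in RPMI 1640/0.5% Albumax were exposed to compound for 48 hours at 37 C, 5% CO2; growth read as luminescence.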
SARS PLP yeast: qHTS of Yeast-based Assay for SARS-CoV PLP; S. cerevisiae expressing SARS-CoV PLpro, growth rescue; Potency, µM (doses to about 32.9 µM), actives largely listed as activators; 0.19% of 330,000 active; AID 485353, 2010; calls by dose curve; further: nearly all actives have a fitted effect of over 55% in size
Sm TGR inh: qHTS Assay for the Inhibitors of Schistosoma Mansoni Peroxiredoxins. 3% of 360,000 active. purified TGR, DTNB reduction, TNB absorbance 405 nm. Schistosoma mansoni thioredoxin glutathione reductase (TGR), Q962Y6. Potency, µM (doses to about 114 µM), most hits filed as inhibitors; further: nearly all actives have a fitted effect of over 60% in size
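TGR 20 nM + NADPH 100 uM (dispensed conc.), cpd preinc 15 min RT; start with NADPH (500 uM addition) then DTNB (15 mM addition). Kinetic TNB absorbance, 405 nm filter. Four-parameter Hill fit across titration.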
Each line names hits and unclear results; the compound was inactive in the other large screens. Unless noted, the call rests on the fitted dose curve; in most records, active means well fitted curve in the direction sought with a large enough effect; inconclusive means small, poorly fitted or top-dose-only effect, or another doubt; inactive means no such curve, though single readings can be large; an effect the other way counts as inactive or inconclusive.

CN(C(=O)C1CCCCC1)C1(C)CCS(=O)(=O)C1 (stereo unspecified)	none
Cc1ccccc1NC(=O)C(Cc1ccccc1)N1Cc2ccccc2C1=O (stereo unspecified)	none (no result: Pf growth 96h, Pf growth 48h, SARS PLP yeast)
COc1ccc(-c2ccc(S(=O)(=O)N3CCOCC3)cc2)cc1	none (no result: Pf growth 96h)
Cc1ccc(-c2c[n+](Cc3ccc(Cl)cc3)c3n2CCC3)cc1	Pf growth 96h 0.294µM, Pf growth 48h 0.928µM
O=C(NCc1ccccc1Cl)c1ccccc1NC(=O)c1nsc2ccccc12	none (no result: Pf growth 96h, Pf growth 48h, SARS PLP yeast)
Cc1ccc(O)c(NC(=O)c2cc(-c3ccccc3)on2)c1	Pf growth 48h inconclusive, SARS PLP yeast inconclusive
NC(C(=O)O)C1CC(Cl)=NO1 (stereo unspecified)	Pf growth 96h 3.29µM, Pf growth 48h inconclusive
O=C1C=C(/C=C/c2ccccc2)C[C@@H](c2ccc3c(c2)OCO3)C1	none
CCN(CC)S(=O)(=O)c1ccc(C(=O)NC2CN3CCC2CC3)cc1 (stereo unspecified)	none
CCCCCCNC(=O)N[C@@H](C(=O)NCCC[C@H]1CN2C(=NC[C@@H]2Cc2ccccc2)N1CCc1cccc(OC)c1)C(C)C	Pf growth 96h 1.31µM, Pf growth 48h 13.1µM, Sm TGR inh inconclusive
Cc1cc(-c2ccc(Br)cc2)n[nH]1	none
COc1ccc(C(=O)Nc2ccc3nc4c(c(Nc5ccc(OC)c(OC)c5)c3c2)CCCC4)c(OC)c1	none (no result: Pf growth 96h, Pf growth 48h, SARS PLP yeast)
O=C(Nc1ccccc1C(F)(F)F)c1cc(-c2cccc(O)c2)on1	Pf growth 96h 10.4µM
CCCCCCNC(=O)N[C@@H](Cc1ccc(O)cc1)C(=O)NCCC[C@H]1CN2C(=NC[C@H]2C)N1CC1CCC1	Pf growth 96h 3.29µM, Pf growth 48h 9.28µM, Sm TGR inh inconclusive
COc1ccc(CN2c3cc(S(=O)(=O)N4CCOCC4)ccc3N3CCCC32)cc1 (stereo unspecified)	Pf growth 96h 8.28µM, Sm TGR inh inconclusive (no result: Pf growth 48h)
CCC(=O)Oc1ccc(C(=O)Nc2ccc3c(c2)OCO3)cc1	none (no result: Sm TGR inh)
CC(C)(C)n1nnnc1C(c1ccccc1)N1CCc2ccccc2C1 (stereo unspecified)	Pf growth 96h inconclusive, Pf growth 48h inconclusive, Sm TGR inh 35.5µM
CCOc1cccc(=NC2CCCCC2)c2c(C)n(C)c(C)c12	Pf growth 96h inconclusive, Pf growth 48h 1.85µM
NS(=O)(=O)c1ccc(CCNC(=O)c2nc(SCc3ccccc3F)ncc2Cl)cc1	none (no result: Pf growth 96h, Pf growth 48h, SARS PLP yeast)
N#CCCn1cc(C=C(C#N)C#N)c(-c2ccc(Cl)cc2)n1	Sm TGR inh 1.26µM
CCOc1ccccc1NS(=O)(=O)c1cc2[nH]c(=O)c(=O)[nH]c2cc1C	none (no result: Pf growth 96h, Pf growth 48h, SARS PLP yeast)
CC(C)Nc1nc2c(S(=O)(=O)c3cccc(Cl)c3)nnn2c2ccsc12	none (no result: Pf growth 96h, Pf growth 48h, SARS PLP yeast)
Cc1ccc(C[n+]2cc(-c3ccc(Cl)cc3)n3c2CCC3)cc1	Pf growth 96h 0.415µM, Pf growth 48h 1.04µM
Cc1ccc2nc3c(c(Nc4ccc(O)cc4)c2c1)CCC3	Pf growth 48h 2.33µM
C=CCNC(=S)Nc1c(C(=O)OC)[nH]c2cc(OC)ccc12	Sm TGR inh 1.78µM
COc1ccc(CNc2ccc3c(c2)CCC3)cc1Br	Pf growth 96h 7.38µM
CC1CCN(C(c2ccc(N(C)C)cc2)c2nnnn2Cc2ccccc2)CC1 (stereo unspecified)	Pf growth 96h inconclusive, Pf growth 48h inconclusive, Sm TGR inh inconclusive
O=C(Nc1cc(Br)ccc1O)c1cc(-c2ccccc2)on1	Pf growth 96h inconclusive, Pf growth 48h 2.08µM
CCC(C)(C)n1nnnc1C(c1ccc(O)cc1)N1CCc2ccccc2C1 (stereo unspecified)	Sm TGR inh inconclusive
Cc1ccc(Nc2c3c(nc4ccccc24)CCC3)cc1F	none (no result: Pf growth 96h, Pf growth 48h, SARS PLP yeast)
Cc1ccc2nc3c(c(Nc4ccc5c(c4)OCCO5)c2c1)CCC3	Pf growth 96h inconclusive, Pf growth 48h 4.15µM
CCOC(=O)Cc1ccc(NC(=O)N2CCc3c(sc4c3CCCC4)C2c2ccc(F)cc2)cc1 (stereo unspecified)	none (no result: Pf growth 96h, Pf growth 48h, SARS PLP yeast)
O=S(=O)(c1ccc2c(c1)N(Cc1ccc(Cl)cc1)C1CCCN21)N1CCOCC1 (stereo unspecified)	Pf growth 96h 8.28µM, Pf growth 48h inconclusive, Sm TGR inh inconclusive
COC(=O)c1[nH]c2cc(OC)ccc2c1NC(=O)CCN1CCCC(C)(C)C1	Pf growth 96h 1.65µM
CCCCCCNC(=O)N[C@H](Cc1ccc(O)cc1)C(=O)NCCC[C@H]1CN2C(=NC[C@H]2CCC)N1CC1CCC1	Pf growth 96h 2.94µM, Pf growth 48h 7.38µM, Sm TGR inh 5.01µM
O=C1c2oc3ccccc3c(=O)c2C(c2ccc(Br)cc2)N1c1ccccn1 (stereo unspecified)	none (no result: Pf growth 96h, Pf growth 48h, SARS PLP yeast)
CCC(C)[C@H](NC(=O)NCc1cccc(OC)c1)C(=O)OC (stereo partly specified)	none
C[N+]12CCCC[C@@H]1CCC(=C(c1cccs1)c1cccs1)C2 (stereo partly specified)	Pf growth 48h 4.26µM (no result: SARS PLP yeast, Sm TGR inh)
CCOc1ccc(NC(=O)C(C)Sc2nc3ncccc3o2)cc1 (stereo unspecified)	none (no result: Pf growth 96h, Pf growth 48h, SARS PLP yeast)
CCOC(=O)N1CCN(C(=O)CSc2nc(=O)n3ccccc3n2)CC1	none
O=C1CN(C(=O)COc2ccc(Cl)cc2)C(c2ccccc2)c2cc(Br)ccc2N1 (stereo unspecified)	none (no result: Pf growth 96h, Pf growth 48h, SARS PLP yeast)
CCOc1ccccc1OCCNC1CCCC1	none
COC(=O)c1[nH]c2cc(OC)ccc2c1NC(=O)c1c(F)cccc1F	Pf growth 96h inconclusive
O=C(CCl)NCc1c(Cl)cccc1-n1cccc1	Pf growth 96h 11.7µM, Pf growth 48h 10.4µM, Sm TGR inh 31.6µM
CN1C(=O)COc2c(C(=O)NC3CN4CCC3CC4)cc(Cl)cc21 (stereo unspecified)	Pf growth 96h 4.78µM
CCC(=O)N1CCCc2cc(S(=O)(=O)N3CCC(C(=O)Nc4ccc(F)c(F)c4)CC3)ccc21	none (no result: Pf growth 96h, Pf growth 48h, SARS PLP yeast)
COc1ccc(Nc2c3c(nc4ccc(C)cc24)CCC3)cc1	Pf growth 48h 8.28µM
Clc1cccc(C[n+]2cc(-c3ccccc3)n3c2CCC3)c1	Pf growth 96h 0.185µM, Pf growth 48h 2.08µM
CCOC(=O)c1cc(C)sc1/N=C/C1C(=O)NC(=S)NC1=O	Sm TGR inh 4.47µM
COC(=O)c1[nH]c2cccc(OC)c2c1NC(=O)CCN1CCC(C)CC1	Pf growth 96h 1.85µM
Cc1ccc2nc3c(c(Nc4ccc(C)c(C)c4)c2c1)CCC3	none (no result: Pf growth 96h, Pf growth 48h, SARS PLP yeast)
COc1ccc(-c2c(-c3ccccc3)c(C(=O)C(=O)NCCCN(C)C)n3ccc4cc(OC)c(OC)cc4c23)cc1OC	Pf growth 96h 2.94µM (no result: Pf growth 48h)
CCOc1ccc(Cn2c(CNS(=O)(=O)c3ccc(Cl)s3)nc3cccnc32)cc1	none (no result: Pf growth 96h, Pf growth 48h, SARS PLP yeast)
CN(C)c1ccc(C(c2nnnn2C(C)(C)C)N2CCc3ccccc3C2)cc1 (stereo unspecified)	Pf growth 96h inconclusive, Sm TGR inh 11.2µM
CC1CCN(C(c2ccc(N(C)C)cc2)c2nnnn2C(C)(C)C)CC1 (stereo unspecified)	Sm TGR inh 5.62µM
CCCC12CN3CC(CCC)(CN(C1)C3c1ccccc1)C2=O (stereo unspecified)	none (no result: Pf growth 96h, Pf growth 48h, SARS PLP yeast)
CCOC(=O)c1cc(C)sc1/N=C/C1C(=O)CCCC1=O	Sm TGR inh inconclusive

Screening data deposited in PubChem BioAssay by National Center for Advancing Translational Sciences (NCATS).
